# Laboratory results as given in PubChem BioAssay (NCATS).
# Inconclusive results are not listed. A number with no mark means an inactive call. Activity calls are given as the source filed them. Calls follow the shape of the dose curve; as a rule, active = well fitted inhibition curve with a large enough effect; inconclusive = small, poorly fitted or top-dose-only effect; inactive = no such curve, though single readings can be large or run the other way.
# System: Zika virus NS2B-NS3 protease (linked construct)
# Experiment: Primary screen NINDS Rhodamine qHTS for Zika virus inhibitors (AID 1347160); also: nearly all actives have a fitted effect of over 55% in size
# Conditions: purified NS2B-NS3 protease, Rhodamine110 substrate fluorescence; series mostly up to 57.1 µM; activity change, negative = inhibition: at the top concentration
# How it was run: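 Purified linked NS2B-NS3 protease (NS2B hydrophilic domain joined to NS3 protease by flexible linker), 25 nM in 10 mM Tris-HCl pH 8.0, 0.01% Tween 20. Compounds titrated, 15 min preincubation at room temperature; 1.5 microM Rhodamine110 substrate, FITC fluorescence change over 15 min.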
# % is scaled to controls: 0 for no effect and ±100 for the full control effect.
SMILES,"activity change, negative = inhibition",outcome
C=C1/C(=C/C=C2\CCC[C@]3(C)[C@@H]([C@@H](C)OCCC(O)(CC)CC)CC[C@@H]23)C[C@@H](O)C[C@@H]1O,-22.2%,
COc1cc2ncnc(Nc3ccc(F)c(Cl)c3)c2cc1O,-25.3%,
CN1c2c(nc(N)[nH]c2=O)NC[C@@H]1CNc1ccc(C(=O)N[C@@H](CCC(=O)O)C(=O)O)cc1,34.7%,
CNc1cc2[nH]c(=O)n(-c3ccc(NC(=O)NS(=O)(=O)c4ccc(Cl)s4)cc3)c(=O)c2cc1F,,inactive
CCCCOc1ccc(S(=O)(=O)n2c(C)nc3ccccc32)cc1,6.03% [at 33.1 µM],
O=C(NCC1(c2nc(-c3ccccc3)cs2)CCOCC1)c1cccc(-c2noc(C(F)(F)F)n2)c1,-13.3%,
O=C1NC(=O)C(c2cnc3ccccn23)=C1c1cn2c3c(cc(F)cc13)CN(C(=O)N1CCCCC1)CC2,-29.6%,
C=CC(C)(O)CC[C@@H]1[C@@]2(C)CCCC(C)(C)C2CC[C@@]1(C)O (some centres undefined),23%,
CC(C)(C)c1ccc2c(c1)CC[C@H]2NC(=O)Nc1cccc2[nH]ncc12,-2.28%,
CC(C)Nc1nc(Nc2ccccc2)nc(-c2ccccc2)n1,,inactive
CCS(=O)c1nc(-c2cccc(OCc3ccccc3)c2)cc(C(F)(F)F)n1 (centres undefined),-16.6%,
C/C(=C\CCC(C)C1=CCC2(C)OC3=C(CC12)C(=O)C(O)CC3)CO (centres undefined),,inactive [at 33.1 µM]
CC[C@@H](C)Nc1cc(C(=O)NC2CC3CCC(C2)N3c2ccc(C(=O)C3CC3)cn2)c(C)cc1C(N)=O (some centres undefined),24.4%,
COc1cc(-n2cnc3cc(-c4ccc(Cl)cc4)sc3c2=O)ccc1OCCN1CCCC1,8.15%,
C=C[C@H](/C=C\c1ccc(O)cc1)c1ccc(O)cc1,5%,
CNc1ccc([N+](=O)[O-])c(Nc2ccc3[nH]ncc3c2)n1,9.2%,
O=C1COC2(CCN(S(=O)(=O)c3ccc(-c4ccc5cccnc5c4)cc3)CC2)CN1C1CC1,45.6%,
O=C(Nc1ccccc1)N1CCC(Cc2cnc3ccccc3c2)CC1,0.424%,
C=C1C(=O)OC2/C=C(/C)C3=CC(=O)C(C)(CC(OC(=O)/C(C)=C/COC(C)=O)C12)O3 (centres undefined),-5.43% [at 33.1 µM],
Cc1cc2c(cc1N1C(=O)c3cccc4c(CCCO)ccc(c34)C1=O)n(C)c(=O)n2C,22.2% [at 15.1 µM],

SMILES,"activity change, negative = inhibition",outcome
CC(C)(Cc1ccccc1)NCC(O)c1ccc(O)c(NS(C)(=O)=O)c1 (centres undefined),,inactive
CN(C)CC#CCCC(=O)C(O)(c1ccccc1)C1CCC1 (centres undefined),28.9%,
C/C=C(/C)C(=O)O[C@H]1C=C(CO)C(=O)[C@H](OC(=O)/C(C)=C/CO)[C@H]1C(C)C,,inactive [at 33.1 µM]
CN(C)c1cccc(Oc2cnc(Nc3cccc(O)c3)nc2)c1,8.97%,
O=C(NCc1cccs1)c1cc2nc(-c3ccco3)cc(C(F)(F)Cl)n2n1,-5.25%,
C=C[C@](C)(O)CC[C@H]1C(C)=CC(=O)[C@H]2C(C)(C)CCC[C@]12C,-5.74%,
O=C(NCCCNc1nc(Nc2cccc(CN3CCOCC3)c2)ncc1C1CC1)C1CCC1,54.7%,
Cc1ccc(NC(=O)C(C)C)cc1C1CCN(Cc2ccc(Oc3ccc(F)c(F)c3)cc2)CC1,117%,
CCC/C=C/C(=O)O[C@H]1CC(C)(C)CC2[C@@]13[C@H](O)C[C@]1(C)[C@@]2(CCC2[C@@]4(C)CC[C@H](O[C@@H]5O[C@H](C(=O)O)[C@@H](O)[C@H](O[C@@H]6O[C@H](CO)[C@H](O)[C@H](O)[C@H]6O[C@@H]6O[C@@H](C)[C@H](O)[C@@H](O)[C@H]6O[C@@H]6OC[C@](O)(CO)[C@H]6O)[C@H]5O[C@@H]5O[C@H](CO)[C@H](O)[C@H](O)[C@H]5O)C(C)(C)C4CC[C@]21C)O[C@H]3O (some centres undefined),-24.8% [at 10.7 µM],
Cc1nc(N2CCN(C(=O)c3ccco3)CC2)c2c3c(sc2n1)CCCC3,-13.9%,
CS/C=C/C(=O)O[C@@H]1CCC2=CC(=O)C(=C(C)C)C[C@]2(C)[C@H]1C,-5.56% [at 33.1 µM],
CN(C)C(=O)COC(=O)c1cc(-c2ccc(C3CCNCC3)cc2)c2ccc(-c3ccc(C(F)(F)F)cc3)cc2c1,635%,
C[C@H]1CC[C@@]2(OC1)O[C@H]1CC3[C@@H]4CC[C@@H]5C[C@@H](O[C@@H]6O[C@H](CO)[C@@H](O[C@@H]7O[C@H](CO[C@@H]8OC[C@@H](O)[C@H](O)[C@H]8O)[C@@H](O[C@@H]8O[C@H](CO)[C@H](O)[C@H](O)[C@H]8O)[C@H](O)[C@H]7O)[C@H](O)[C@H]6O)CC[C@]5(C)C4CC[C@]3(C)[C@H]1[C@@H]2C (some centres undefined),-15.8% [at 15.1 µM],
FC(F)(F)c1ccccc1-c1cc(C(F)(F)F)c2nc(C3=NOC4(CCCCC4)C3)[nH]c2c1,,inactive
CC1(C)CC[C@]2(C(=O)O[C@@H]3O[C@H](CO)[C@@H](O)[C@H](O)[C@H]3O)CC[C@]3(C)C(=CCC4[C@@]5(C)CC[C@H](O[C@@H]6O[C@H](C(=O)O)[C@H](O)[C@H](O)[C@H]6O)C(C)(C)C5CC[C@]43C)[C@@H]2C1 (some centres undefined),-10.5% [at 15.1 µM],
O=C(NCc1ccccc1)c1ccc2c(=O)n(-c3cccc(C(F)(F)F)c3)c(=S)[nH]c2c1,-28.2%,
C[C@@H](Nc1ncnc2[nH]c(-c3ccc(O)cc3)cc12)c1ccccc1,17.4%,
CCCc1cc(C)n(C)c(=O)c1CN(C)C(=O)c1cc(-c2ccc(N3CCN(C(C)C)CC3)nc2)cc2c1cnn2C(C)C,-1.49%,
O=C(Nc1ccc(C(O)(C(F)(F)F)C(F)(F)F)cc1)c1ccc(C(F)(F)F)cc1,1.05%,
